Holding throughout (assay): DAPPL (digital affinity profiling via proximity ligation, sequencing); 10 mM Tris-HCl pH 7.5, 50 mM NaCl, 1 mM DTT, 4% glycerol, room temperature, 30 min; GST-TFs on glutathione beads, 16-mer random dsDNA library, 0.1% formaldehyde crosslink after washing; high values mean tight binding
The target of test [1] is T1, FEV (Homo sapiens, UniProt Q99581 1-238).
T1 sequence: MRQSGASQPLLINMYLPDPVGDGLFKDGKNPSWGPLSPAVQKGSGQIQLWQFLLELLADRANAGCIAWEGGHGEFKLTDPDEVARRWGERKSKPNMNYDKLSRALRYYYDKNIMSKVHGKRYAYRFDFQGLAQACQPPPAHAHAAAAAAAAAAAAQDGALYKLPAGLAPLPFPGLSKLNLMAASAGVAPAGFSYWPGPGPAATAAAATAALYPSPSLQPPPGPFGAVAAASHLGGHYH
To be noted: protein: recombinant; tags: N-terminal GST; dsDNA, one strand shown. In outline:
(§1)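 After expression in yeast as GST fusions, human transcription factors were bound to glutathione beads, DNA-barcoded and mixed with a tag-only sample. The pools were incubated with 200 nmole of a 16-mer random double-stranded DNA library in Tris/NaCl/DTT/glycerol buffer (30 min, room temperature), washed and crosslinked with 0.1% formaldehyde. Proximity ligation with BsaI/T4 ligase ran for 1 h at 37 °C, before PCR amplification and sequencing on an Illumina NextSeq500. Binding signal is a hexamer's read frequency for a factor divided by its frequency for the tag-only sample.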

Test [2] deals with ETV5 (Homo sapiens, UniProt P41161 1-510). To be noted: protein: recombinant; tags: N-terminal GST; dsDNA, one strand shown. In outline:
as §1

Test [3] has as its target HSF1 (Homo sapiens, UniProt Q00613 1-529). To be noted: protein: recombinant; tags: N-terminal GST; chain copies: 3; dsDNA, one strand shown. The procedure, abridged: as §1
Test [4] deals with T2, SPIC (Homo sapiens, UniProt Q8N5J4 1-248).
T2 sequence: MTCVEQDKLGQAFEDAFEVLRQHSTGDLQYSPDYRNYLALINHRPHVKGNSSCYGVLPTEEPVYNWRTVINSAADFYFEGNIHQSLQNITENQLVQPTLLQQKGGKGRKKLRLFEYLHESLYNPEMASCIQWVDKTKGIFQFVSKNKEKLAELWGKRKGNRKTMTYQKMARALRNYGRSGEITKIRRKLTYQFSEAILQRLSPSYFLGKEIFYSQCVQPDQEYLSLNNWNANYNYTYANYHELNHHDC
To be noted: protein: recombinant; tags: N-terminal GST; dsDNA, one strand shown. The procedure, abridged:
as §1

Test [5] has as its target ELF4 (Homo sapiens, UniProt Q99607 1-663). To be noted: protein: recombinant; tags: N-terminal GST; dsDNA, one strand shown. In outline: as §1
In test [6] the target is T3, ELK4 (Homo sapiens, UniProt P28324-2 1-405).
T3 sequence: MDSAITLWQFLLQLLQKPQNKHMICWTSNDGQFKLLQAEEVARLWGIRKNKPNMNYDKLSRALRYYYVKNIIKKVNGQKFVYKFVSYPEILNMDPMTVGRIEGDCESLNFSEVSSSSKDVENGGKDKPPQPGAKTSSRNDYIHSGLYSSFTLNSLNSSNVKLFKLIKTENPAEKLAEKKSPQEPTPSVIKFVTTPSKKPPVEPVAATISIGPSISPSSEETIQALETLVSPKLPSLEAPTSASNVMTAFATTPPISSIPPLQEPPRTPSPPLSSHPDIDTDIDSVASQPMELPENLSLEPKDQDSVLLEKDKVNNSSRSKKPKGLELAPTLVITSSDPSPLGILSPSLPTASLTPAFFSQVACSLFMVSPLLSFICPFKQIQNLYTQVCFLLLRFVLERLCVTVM
To be noted: protein: recombinant; tags: N-terminal GST; dsDNA, one strand shown. The procedure, abridged: as §1

For test [7], the target named is T4, ETV2 (Homo sapiens, UniProt O00321 1-342).
T4 sequence: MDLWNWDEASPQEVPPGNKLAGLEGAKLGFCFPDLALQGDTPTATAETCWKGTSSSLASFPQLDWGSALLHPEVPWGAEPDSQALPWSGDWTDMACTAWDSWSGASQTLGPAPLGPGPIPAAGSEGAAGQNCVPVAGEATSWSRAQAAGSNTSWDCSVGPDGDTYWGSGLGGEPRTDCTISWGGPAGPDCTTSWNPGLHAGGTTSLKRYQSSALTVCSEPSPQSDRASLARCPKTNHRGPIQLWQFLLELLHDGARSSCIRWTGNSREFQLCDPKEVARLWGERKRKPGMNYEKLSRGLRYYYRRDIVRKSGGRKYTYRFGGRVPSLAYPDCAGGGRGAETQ
To be noted: protein: recombinant; tags: N-terminal GST; dsDNA, one strand shown. In outline: as §1

Test [8] addresses T5, ELF3 (Homo sapiens, UniProt P78545 1-371).
T5 sequence: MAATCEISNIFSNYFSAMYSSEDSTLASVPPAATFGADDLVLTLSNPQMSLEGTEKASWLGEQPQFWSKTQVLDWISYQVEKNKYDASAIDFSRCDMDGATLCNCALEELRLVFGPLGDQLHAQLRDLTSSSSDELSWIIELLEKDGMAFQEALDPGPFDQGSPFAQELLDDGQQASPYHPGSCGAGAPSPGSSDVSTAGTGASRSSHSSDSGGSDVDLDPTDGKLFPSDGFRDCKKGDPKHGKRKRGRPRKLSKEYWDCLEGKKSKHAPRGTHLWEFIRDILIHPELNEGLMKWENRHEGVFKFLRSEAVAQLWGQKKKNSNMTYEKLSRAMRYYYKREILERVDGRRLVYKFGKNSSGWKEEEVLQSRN
To be noted: protein: recombinant; tags: N-terminal GST; dsDNA, one strand shown. In outline: as §1

The target of test [9] is CRX (Homo sapiens, UniProt O43186 1-299). To be noted: protein: recombinant; tags: N-terminal GST; dsDNA, one strand shown. In outline: as §1
Test [10] addresses ETV1 (Homo sapiens, UniProt P50549 1-477). To be noted: protein: recombinant; tags: N-terminal GST; dsDNA, one strand shown. The procedure, abridged: as §1
Test [11] has as its target T6, ERF (Homo sapiens, UniProt P50548 1-548).
T6 sequence: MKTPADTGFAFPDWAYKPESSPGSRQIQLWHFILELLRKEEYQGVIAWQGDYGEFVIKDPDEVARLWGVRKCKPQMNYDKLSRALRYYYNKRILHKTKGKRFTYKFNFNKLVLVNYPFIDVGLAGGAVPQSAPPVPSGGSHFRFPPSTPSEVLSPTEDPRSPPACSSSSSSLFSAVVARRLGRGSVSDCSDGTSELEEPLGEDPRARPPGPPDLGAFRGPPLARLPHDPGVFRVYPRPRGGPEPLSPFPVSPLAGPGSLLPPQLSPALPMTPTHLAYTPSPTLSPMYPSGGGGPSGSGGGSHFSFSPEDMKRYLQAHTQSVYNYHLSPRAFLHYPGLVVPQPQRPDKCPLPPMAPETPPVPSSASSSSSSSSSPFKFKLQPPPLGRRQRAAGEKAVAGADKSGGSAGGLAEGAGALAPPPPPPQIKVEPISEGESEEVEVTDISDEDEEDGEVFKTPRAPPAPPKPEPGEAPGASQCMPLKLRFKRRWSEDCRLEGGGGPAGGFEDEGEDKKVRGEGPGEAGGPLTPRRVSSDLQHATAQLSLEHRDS
To be noted: protein: recombinant; tags: N-terminal GST; dsDNA, one strand shown. In outline:
as §1

In test [12] the target is T7, ETV3L (Homo sapiens, UniProt Q6ZN32 1-361).
T7 sequence: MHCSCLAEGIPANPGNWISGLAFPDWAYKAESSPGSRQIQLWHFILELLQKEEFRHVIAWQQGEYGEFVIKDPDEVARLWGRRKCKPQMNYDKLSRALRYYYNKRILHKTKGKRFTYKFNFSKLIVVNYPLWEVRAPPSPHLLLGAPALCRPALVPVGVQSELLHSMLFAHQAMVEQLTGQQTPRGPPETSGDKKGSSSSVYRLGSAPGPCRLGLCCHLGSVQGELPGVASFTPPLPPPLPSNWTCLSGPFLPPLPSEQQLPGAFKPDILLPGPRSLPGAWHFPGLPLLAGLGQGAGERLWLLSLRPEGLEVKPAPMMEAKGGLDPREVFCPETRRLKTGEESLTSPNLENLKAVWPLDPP
To be noted: protein: recombinant; tags: N-terminal GST; dsDNA, one strand shown. In outline: as §1

Test [13] concerns the target T8, ETS2 (Homo sapiens, UniProt P15036 1-469).
T8 sequence: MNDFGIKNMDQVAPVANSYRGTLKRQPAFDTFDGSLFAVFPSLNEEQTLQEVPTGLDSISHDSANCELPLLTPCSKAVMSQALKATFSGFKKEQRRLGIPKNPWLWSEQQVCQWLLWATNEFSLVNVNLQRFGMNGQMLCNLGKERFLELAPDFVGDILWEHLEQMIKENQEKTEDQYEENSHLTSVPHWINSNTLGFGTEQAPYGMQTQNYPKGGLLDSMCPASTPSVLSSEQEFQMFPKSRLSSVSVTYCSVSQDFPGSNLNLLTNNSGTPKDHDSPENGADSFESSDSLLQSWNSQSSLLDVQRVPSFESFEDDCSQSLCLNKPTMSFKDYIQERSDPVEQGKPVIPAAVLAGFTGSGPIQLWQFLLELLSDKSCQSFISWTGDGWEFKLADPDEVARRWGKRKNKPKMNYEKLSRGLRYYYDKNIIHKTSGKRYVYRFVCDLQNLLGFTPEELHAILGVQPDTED
To be noted: protein: recombinant; tags: N-terminal GST; dsDNA, one strand shown. In outline: as §1

In test [14] the target is T9, SPDEF (Homo sapiens, UniProt O95238 1-335).
T9 sequence: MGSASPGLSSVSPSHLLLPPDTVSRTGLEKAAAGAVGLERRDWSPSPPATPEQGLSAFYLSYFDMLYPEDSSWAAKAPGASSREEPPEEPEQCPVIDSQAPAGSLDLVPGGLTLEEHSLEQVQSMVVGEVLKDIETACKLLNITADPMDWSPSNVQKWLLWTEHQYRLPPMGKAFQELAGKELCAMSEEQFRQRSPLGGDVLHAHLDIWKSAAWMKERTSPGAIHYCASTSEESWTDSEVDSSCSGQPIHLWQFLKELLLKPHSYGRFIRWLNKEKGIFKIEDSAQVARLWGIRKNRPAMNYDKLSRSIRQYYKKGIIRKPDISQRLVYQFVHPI
To be noted: protein: recombinant; tags: N-terminal GST; dsDNA, one strand shown. The procedure, abridged:
as §1

Test [15] concerns the target T10, ETV7 (Homo sapiens, UniProt Q9Y603 1-341).
T10 sequence: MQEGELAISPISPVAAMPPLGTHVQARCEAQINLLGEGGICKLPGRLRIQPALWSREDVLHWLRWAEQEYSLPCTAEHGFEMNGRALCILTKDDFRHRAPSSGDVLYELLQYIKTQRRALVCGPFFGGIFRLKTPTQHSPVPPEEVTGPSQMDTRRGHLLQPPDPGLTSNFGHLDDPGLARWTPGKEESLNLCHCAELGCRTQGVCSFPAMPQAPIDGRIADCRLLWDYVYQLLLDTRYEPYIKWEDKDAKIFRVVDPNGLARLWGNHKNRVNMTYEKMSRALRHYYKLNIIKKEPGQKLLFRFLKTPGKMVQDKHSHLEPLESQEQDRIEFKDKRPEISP
To be noted: protein: recombinant; tags: N-terminal GST; dsDNA, one strand shown. In outline: as §1

Test [16] concerns the target T11, ELF5 (Homo sapiens, UniProt Q9UKW6-2 1-255).
T11 sequence: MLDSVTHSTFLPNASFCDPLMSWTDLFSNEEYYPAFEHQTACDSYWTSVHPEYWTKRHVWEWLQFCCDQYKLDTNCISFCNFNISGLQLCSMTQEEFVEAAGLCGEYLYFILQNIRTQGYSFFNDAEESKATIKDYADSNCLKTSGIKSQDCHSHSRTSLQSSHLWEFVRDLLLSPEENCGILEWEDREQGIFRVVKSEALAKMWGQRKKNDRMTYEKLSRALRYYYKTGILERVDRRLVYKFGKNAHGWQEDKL
To be noted: protein: recombinant; tags: N-terminal GST; dsDNA, one strand shown. The procedure, abridged:
as §1

The target of test [17] is T12, ETV3 (Homo sapiens, UniProt P41162-2 1-143).
T12 sequence: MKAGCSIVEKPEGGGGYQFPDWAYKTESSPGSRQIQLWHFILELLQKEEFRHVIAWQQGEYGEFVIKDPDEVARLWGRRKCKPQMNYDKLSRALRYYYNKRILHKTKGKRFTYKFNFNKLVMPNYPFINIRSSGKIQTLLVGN
To be noted: protein: recombinant; tags: N-terminal GST; dsDNA, one strand shown. The procedure, abridged:
as §1

Test [18] concerns the target ETV6 (Homo sapiens, UniProt P41212 1-452). To be noted: protein: recombinant; tags: N-terminal GST; dsDNA, one strand shown. In outline: as §1

Chain of ETV6 (P41212 whole entry): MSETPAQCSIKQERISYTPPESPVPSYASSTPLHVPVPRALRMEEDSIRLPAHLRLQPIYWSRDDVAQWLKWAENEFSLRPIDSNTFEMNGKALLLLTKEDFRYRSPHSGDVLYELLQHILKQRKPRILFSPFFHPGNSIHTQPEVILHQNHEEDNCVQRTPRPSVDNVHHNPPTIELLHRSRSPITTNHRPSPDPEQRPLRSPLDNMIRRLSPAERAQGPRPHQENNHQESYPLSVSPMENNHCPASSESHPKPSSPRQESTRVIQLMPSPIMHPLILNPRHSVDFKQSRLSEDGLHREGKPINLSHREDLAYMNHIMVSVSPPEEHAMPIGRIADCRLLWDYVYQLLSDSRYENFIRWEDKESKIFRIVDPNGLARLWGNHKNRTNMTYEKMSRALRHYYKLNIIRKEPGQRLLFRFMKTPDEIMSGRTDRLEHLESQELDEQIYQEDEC
Chain of ETV1 (P50549 whole entry): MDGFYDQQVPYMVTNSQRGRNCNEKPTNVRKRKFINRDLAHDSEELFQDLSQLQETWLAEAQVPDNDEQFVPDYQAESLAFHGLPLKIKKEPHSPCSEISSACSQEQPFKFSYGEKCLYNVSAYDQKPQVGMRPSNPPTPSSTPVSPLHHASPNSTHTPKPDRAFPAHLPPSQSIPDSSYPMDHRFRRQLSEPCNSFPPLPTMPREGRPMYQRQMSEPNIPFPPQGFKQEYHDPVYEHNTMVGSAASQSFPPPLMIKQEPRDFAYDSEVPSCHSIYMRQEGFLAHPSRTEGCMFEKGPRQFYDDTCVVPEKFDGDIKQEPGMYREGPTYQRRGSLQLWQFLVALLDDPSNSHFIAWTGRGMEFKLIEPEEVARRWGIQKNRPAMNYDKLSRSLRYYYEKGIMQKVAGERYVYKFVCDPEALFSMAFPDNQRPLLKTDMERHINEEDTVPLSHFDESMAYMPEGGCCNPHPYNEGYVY
Chain of ETV5 (P41161 whole entry): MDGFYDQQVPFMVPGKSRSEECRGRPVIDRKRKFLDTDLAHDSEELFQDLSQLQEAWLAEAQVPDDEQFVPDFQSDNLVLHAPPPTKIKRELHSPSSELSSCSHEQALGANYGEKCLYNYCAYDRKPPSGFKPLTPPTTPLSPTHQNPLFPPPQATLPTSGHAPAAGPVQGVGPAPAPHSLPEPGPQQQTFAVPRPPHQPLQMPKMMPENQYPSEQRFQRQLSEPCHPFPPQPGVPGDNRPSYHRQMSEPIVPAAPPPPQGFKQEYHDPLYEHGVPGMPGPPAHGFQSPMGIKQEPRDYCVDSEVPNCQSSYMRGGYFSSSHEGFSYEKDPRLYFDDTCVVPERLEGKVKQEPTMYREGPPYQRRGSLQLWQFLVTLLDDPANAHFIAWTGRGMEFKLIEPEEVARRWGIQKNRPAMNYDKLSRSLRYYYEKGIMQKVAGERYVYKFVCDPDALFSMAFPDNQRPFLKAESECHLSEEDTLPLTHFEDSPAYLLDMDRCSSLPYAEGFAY
Chain of HSF1 (Q00613 whole entry): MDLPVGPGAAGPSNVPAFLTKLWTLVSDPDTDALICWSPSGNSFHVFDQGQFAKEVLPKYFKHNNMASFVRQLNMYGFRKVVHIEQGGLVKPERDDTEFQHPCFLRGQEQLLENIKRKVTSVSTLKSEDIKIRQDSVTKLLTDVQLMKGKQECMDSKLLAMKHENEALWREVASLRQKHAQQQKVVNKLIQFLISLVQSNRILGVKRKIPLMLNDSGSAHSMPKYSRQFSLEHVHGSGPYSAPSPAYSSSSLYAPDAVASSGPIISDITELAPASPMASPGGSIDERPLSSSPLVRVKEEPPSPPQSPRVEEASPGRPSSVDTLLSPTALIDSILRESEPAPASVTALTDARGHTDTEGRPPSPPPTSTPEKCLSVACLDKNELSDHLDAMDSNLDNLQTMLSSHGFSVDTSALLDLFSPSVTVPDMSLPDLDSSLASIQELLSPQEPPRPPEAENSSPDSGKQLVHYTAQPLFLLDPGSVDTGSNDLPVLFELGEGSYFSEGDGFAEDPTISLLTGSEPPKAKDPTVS
Chain of ELF4 (Q99607 whole entry): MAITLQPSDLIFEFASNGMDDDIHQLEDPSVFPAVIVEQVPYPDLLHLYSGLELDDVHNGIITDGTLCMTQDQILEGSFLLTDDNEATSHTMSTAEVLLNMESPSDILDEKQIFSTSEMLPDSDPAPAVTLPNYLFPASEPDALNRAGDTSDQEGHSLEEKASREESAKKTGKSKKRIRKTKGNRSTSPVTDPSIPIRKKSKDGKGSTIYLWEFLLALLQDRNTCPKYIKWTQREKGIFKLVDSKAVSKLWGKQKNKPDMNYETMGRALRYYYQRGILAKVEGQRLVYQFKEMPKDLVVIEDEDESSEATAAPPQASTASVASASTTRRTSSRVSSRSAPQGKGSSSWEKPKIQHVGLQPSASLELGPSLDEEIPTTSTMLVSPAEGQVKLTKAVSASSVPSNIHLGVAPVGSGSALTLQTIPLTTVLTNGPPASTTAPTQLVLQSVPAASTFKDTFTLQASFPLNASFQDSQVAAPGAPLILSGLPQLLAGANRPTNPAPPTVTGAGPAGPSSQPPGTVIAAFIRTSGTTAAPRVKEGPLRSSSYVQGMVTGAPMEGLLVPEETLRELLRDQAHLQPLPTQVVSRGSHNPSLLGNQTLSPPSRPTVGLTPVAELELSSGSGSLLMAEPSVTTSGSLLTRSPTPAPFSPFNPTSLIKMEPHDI
Chain of CRX (O43186 whole entry): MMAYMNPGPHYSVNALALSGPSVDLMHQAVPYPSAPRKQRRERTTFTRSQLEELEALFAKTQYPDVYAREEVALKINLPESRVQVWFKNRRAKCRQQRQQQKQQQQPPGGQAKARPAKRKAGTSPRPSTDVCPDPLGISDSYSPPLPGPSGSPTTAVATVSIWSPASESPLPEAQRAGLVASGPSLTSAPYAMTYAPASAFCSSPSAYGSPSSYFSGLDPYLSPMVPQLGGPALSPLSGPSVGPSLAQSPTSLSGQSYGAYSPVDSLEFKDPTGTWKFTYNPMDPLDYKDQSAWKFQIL

As to AAATCT, the binding signal was 1.29 fold enrichment (6-mer frequency, TF over GST control) in test [1]; 1.31 fold enrichment (6-mer frequency, TF over GST control) in [2]; 1.75 fold enrichment (6-mer frequency, TF over GST control) in test [3]; 1.39 fold enrichment (6-mer frequency, TF over GST control) in test [4]; 1.34 fold enrichment (6-mer frequency, TF over GST control) in test [5]; 1.25 fold enrichment (6-mer frequency, TF over GST control) in test [6]. Further, the binding signal was 1.24 fold enrichment (6-mer frequency, TF over GST control) in test [7]; 1.25 fold enrichment (6-mer frequency, TF over GST control) in test [8]; 2.03 fold enrichment (6-mer frequency, TF over GST control) in [9]; 1.35 fold enrichment (6-mer frequency, TF over GST control) in [10]; 1.3 fold enrichment (6-mer frequency, TF over GST control) in test [11]; 1.32 fold enrichment (6-mer frequency, TF over GST control) in test [12]. Besides, the binding signal in [13] was 1.33 fold enrichment (6-mer frequency, TF over GST control); in [14], 1.25 fold enrichment (6-mer frequency, TF over GST control); in test [15] it was 1.16 fold enrichment (6-mer frequency, TF over GST control); in test [16], 1.27 fold enrichment (6-mer frequency, TF over GST control); in [17], 1.19 fold enrichment (6-mer frequency, TF over GST control); in test [18], 1.24 fold enrichment (6-mer frequency, TF over GST control).
